Source: PubChem
A selection: hits, their analogues and other compounds. The true share with any hit is near 1.1%.
FBPA Giardia inh – inhibitors of Giardia lamblia fructose-1,6-bisphosphate aldolase. actives 0.71% (n = 290,000). purified Giardia FBPA. A8B2U2. Potency, µM (doses to about 59.6 µM), without a hit: at the highest dose activity, negative = inhibition, most hits filed as inhibitors. AID 2451; also: potency is read from the fitted curve at half-maximal effect; % is scaled to controls: 0 for no effect and ±100 for the full control effect; nearly all actives have a fitted effect of over 55% in size
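40 nM FBPA preincubated 10 min at RT with compound (up to 57.5 uM final), then substrate plus GAPDH/TPI/NAD/arsenate coupling and diaphorase/resazurin added. Fluorescence read after 20 min at RT, 525/598 nm.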
TbPYK inhibitor – T. brucei pyruvate kinase inhibition; Q57TT1; TbPYK enzyme, Kinase-Glo Plus ATP luminescence, 45 min; Potency, µM (series often up to 76.8 µM), without a hit: at the top dose activity, negative = inhibition, actives largely listed as inhibitors; actives 0.12% (n = 410,000); also: potency is read from the fitted curve at half-maximal effect; % is scaled to controls: 0 for no effect and ±100 for the full control effect; nearly all actives have a fitted effect of over 50% in size
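TbPYK + substrate in 50 mM TEA pH 7.2, 100 mM KCl, 10 mM MgCl2, 0.05% BSA, 0.01% Tween-20; cpd pinned; ADP 130 uM final; 45 min RT; Kinase-Glo Plus 10 min; luminescence endpoint.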
LmPK inh – LmPK (Leishmania mexicana) enzyme inhibition. purified LmPK, Kinase-Glo ATP luminescence, 1 h. Potency, µM (doses to about 57.5 µM), for the others: at the highest dose activity change, negative = inhibition, most hits filed as inhibitors. actives 0.37% (n = 290,000). AID 1721; also: potency is read from the fitted curve at half-maximal effect; % is scaled to controls: 0 for no effect and ±100 for the full control effect
Target sequence (Q27686 whole entry, looked up): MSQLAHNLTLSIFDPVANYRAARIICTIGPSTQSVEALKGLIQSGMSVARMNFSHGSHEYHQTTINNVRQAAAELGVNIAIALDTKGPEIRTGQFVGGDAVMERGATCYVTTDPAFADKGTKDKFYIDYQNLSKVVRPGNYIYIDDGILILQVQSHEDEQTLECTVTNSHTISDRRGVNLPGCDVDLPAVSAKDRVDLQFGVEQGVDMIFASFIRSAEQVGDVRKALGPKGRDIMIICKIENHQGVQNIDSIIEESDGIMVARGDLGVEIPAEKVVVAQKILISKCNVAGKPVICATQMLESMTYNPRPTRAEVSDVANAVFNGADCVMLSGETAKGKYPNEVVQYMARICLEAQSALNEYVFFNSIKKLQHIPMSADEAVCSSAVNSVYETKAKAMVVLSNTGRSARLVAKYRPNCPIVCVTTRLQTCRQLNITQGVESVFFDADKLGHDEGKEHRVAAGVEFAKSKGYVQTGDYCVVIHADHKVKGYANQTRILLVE
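Pyruvate kinase activity monitored as ATP production (luciferase luminescence). Conditions: 0.1 nM enzyme, 0.5 mM PEP, 0.1 mM ADP, 1 h, RT; normalized against uninhibited and no-enzyme wells.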
SARS PLpro yeast-1 – inhibitors of SARS-CoV papain-like protease in yeast. S. cerevisiae expressing SARS-CoV PLpro, growth rescue. Potency, µM (series often up to 32.9 µM), for inactives: at the highest dose activity, positive = growth rescue, hits mostly activators. actives 0.19% (n = 330,000). AID 485353; calls by dose curve; also: potency is read from the fitted curve at half-maximal effect; 0% is about no effect; nearly all actives have a fitted effect of over 55% in size
RE007 growth inh – less growth of the S. pombe RE007 Vpr strain | S. pombe RE007 Vpr strain, BacTiter-Glo ATP luminescence, 24 h | Potency, µM (highest dose often 92.2 µM), inactives show at the highest dose activity change, negative = less growth, most hits filed as inhibitors | actives 0.21% (n = 360,000) | AID 651644; active = well fitted falling curve with a large enough effect; inconclusive = small, poorly fitted or top-dose-only effect; inactive = no such curve, though single readings can be large or run the other way; also: potency is read from the fitted curve at half-maximal effect; % is scaled to controls: 0 for no effect and ±100 for the full control effect; nearly all actives have a fitted effect of over 50% in size
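Fission yeast RE007 carrying one integrated HIV-1 vpr copy, seeded at OD 0.01 in PMG+AL medium with 23 nL pinned compound. Grown 24 h at 30 degrees; viability read by BacTiter-Glo luminescence after 5 min.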
SARS PLpro yeast-2 – Inhibits SARS-CoV PLP in yeast, hit validation. shares compounds with SARS PLpro yeast-1. yeast expressing SARS-CoV PLpro, growth phenotype rescue. calls only. actives 19% (n = 1,000). AID 652038; call rule not given here
* = called active by the depositor; i = inactive; ? = inconclusive; · = not tested or not shown; + = active, no number; [ ] = remark or other dose. Unless noted, calls follow the shape of the dose curve; as a rule, active = well fitted curve in the direction sought with a large enough effect; inconclusive = small, poorly fitted or top-dose-only effect, or another doubt; inactive = no such curve, though single readings can be large; an effect the other way counts as inactive or inconclusive.

SMILES | FBPA Giardia inh | TbPYK inhibitor | LmPK inh | SARS PLpro yeast-1 | RE007 growth inh | SARS PLpro yeast-2
CCCCCCCC#Cc1ccccc1C(NC(=O)OC)C(C(=O)OC)C(=O)OC (stereo unspecified) | -2%[12.9 µM] | · | · | · | · | ·
Cc1cc(C)nc(Nc2nc3ccccc3o2)n1 | -21% | 2% | 7% | 0% | -14% | ·
O=C(N/N=C/c1c(O)n(Cc2ccc(F)cc2)c(=O)[nH]c1=O)c1ccccc1O | ? | -8% | -1% | 11µM* | -23% | i
CCOC(=O)C(C)/C(C)=N/NC(N)=S (stereo unspecified) | ? | -4% | 1% | ? | 16% | +
S=c1[nH]nc(-c2ccc(Cl)cc2Cl)n1-c1ccccc1 | 20% | -21% | -19% | 0% | 14% | ·
Cc1cc(OCC(=O)NC(C)(C)C)ccc1Cl | 0% | -4% | -2% | ? | -12% | i
Cc1ccc(S(=O)(=O)NCCC(=O)NCc2ccc3c(c2)OCO3)cc1C | 1% | 12% | 11% | 16µM* | 3% | i
O=C(c1ccco1)N1CCN(C(=O)c2cc(-c3ccncc3)nc3ccc(Br)cc23)CC1 | · | -5% | · | · | -25% | ·
O=C(Nc1ccc(S(=O)(=O)Nc2ccccc2F)cc1)N1CCCCC1 | · | -1% | -9% | ? | 4% | +
Cc1cc(Br)ccc1OCCCCN1CCCCC1 | ? | 18% | -12% | 1% | -10% | ·
CCCCNC(=O)c1ccc2c(c1)ncn2-c1cc(OC)ccc1OC | · | 9% | · | · | · | ·
C/C(=N/NC(=O)c1ccccn1)c1ccc(O)cc1 | ? | 1% | -18% | 1% | 7% | ·
COc1ccc2c(c1)C1=C(CC2)C(c2ccc(C)cc2)NC(=S)N1 (stereo unspecified) | -8% | -2% | 0% | -5% | 18% | ·
COCc1cc(C2C(C(=O)c3ccco3)=C(O)C(=O)N2CCOCCO)ccc1O (stereo unspecified) | -20% | -3% | -4% | 2.8µM* | 21% | i
COc1cc2c(=O)n(CCC(=O)NCC3CCCO3)c(=O)n(CC(=O)Nc3c(C)cccc3C)c2cc1OC (stereo unspecified) | · | 8% | · | · | · | ·
CCn1c(C)nc2cc(C(=O)NNC(=O)c3ccc(C)cc3)ccc21 | · | ? | · | -5% | -19% | ·
Cc1cc(/C=C2/NC(=O)N(Cc3ccccc3F)C2=O)c(C)n1C(C)C | -14% | -7% | 2% | ? | -24% | i
Cc1cc(C)nc(NS(=O)(=O)c2ccc(NC(=S)NC(=O)CC(C)C)cc2)n1 | 0% | -8% | 3% | ? | 2% | i
O=C(NN1C(=O)/C(=C/C=C/c2ccccc2)SC1=S)c1ccncc1 | -26% | -2% | 13% | 5% | -23% | ·
COc1ccc(C(=O)Oc2ccc(=O)n(-c3ccccc3)n2)cc1 | -2% | 6% | 0% | · | 4% | +
Cc1c(C(=O)N2CCN(S(=O)(=O)c3ccc(F)cc3)CC2)oc2ccccc12 | · | -11% | · | ? | 4% | i
Cc1ccccc1N=Nc1c(C)[nH]n(-c2ccccc2)c1=O | 0% | 7% | 11% | 0% | 5% | ·
CCSc1nnc(NC(=O)C(Cc2ccccc2)n2cccc2)s1 (stereo unspecified) | 3% | -3% | 5% | ? | -6% | i
CCCn1c(-c2ccc(F)cc2)n[nH]c1=S | 11% | ? | ? | 11% | 5% | ·
CCN(CC)S(=O)(=O)c1cccc(NC(=O)/C=C/c2cccc([N+](=O)[O-])c2)c1 | -3% | 14% | -4% | 20µM* | 5% | ?
CC(=O)Nc1ccc2sn(-c3ccccc3)c(=O)c2c1 | · | ? | · | · | 5% | ·
CC1=C(C(=O)OCc2ccccc2)C(/C=C/c2ccccc2)NC(=S)N1 (stereo unspecified) | 0% | -8% | -1% | · | 0% | +
CCCCC(CC)CNC(=O)C1CCC(CNS(=O)(=O)c2cccc3nsnc23)CC1 (stereo unspecified) | · | -7% | · | · | · | ·
COc1cc(OC)cc(C(=O)NC(=S)Nc2cccnc2)c1 | -31% | -1% | ? | 9% | -8% | ·
O=C(N/N=C/c1c(O)n(Cc2ccccc2)c(=O)[nH]c1=O)c1ccccc1O | ? | -4% | 0% | 10µM* | 16% | i
